The results in this text go back to PubChem BioAssay (NCI).

Holding throughout (assay): NCI-60 one-dose screen, 48 h (100 = growth as untreated, 0 = no growth, -100 = all killed)
Common to all, as to settings: 10 µM unless noted

Experiment [1] has as its system NCI-H23 lung.
Experiment [2] concerns NCI-H226 lung.
Experiment [3] deals with NCI-H322M lung.
Experiment [4] has as its system HOP-62 NSCLC.
In experiment [5] the test system is NCI-H460 lung.
The test system of experiment [6] is HOP-92 NSCLC.
In experiment [7] the test system is NCI-H522 lung.
Experiment [8] relates to A549/ATCC NSCLC.
Experiment [9] deals with 786-0 renal.
The test system of experiment [10] is COLO 205 colon.
For experiment [11], the system named is DU-145 prostate.
The subject of experiment [12] is K-562 leukemia.
Experiment [13] deals with MALME-3M melanoma.
Experiment [14] has as its system MDA-MB-231 breast.
In experiment [15] the test system is RXF 393 renal.
The test system of experiment [16] is SF-268 CNS.
For experiment [17], the system named is SF-295 CNS.
The subject of experiment [18] is SF-539 CNS.
Experiment [19] deals with UACC-257 melanoma.
The test system of experiment [20] is M14 melanoma.

This is part of a sample that, as a whole, favours compounds with a hit. Of some 83,000 tested, about 20% had one in any assay.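 Assay: single dose, 48 h. Readout: percent growth (0 = no net growth; negative = cell death). Active: <10.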 A number with no mark means an inactive call. Active and inactive are the calls of the source.

On to `C(=N\Nc1nnc2n1N=C(c1ccccc1)CS2)/c1ccc(OCc2ccccc2)cc1`, for which the growth in experiment [1] was 103%; in experiment [2], 88.9%; in experiment [3], 107%; in experiment [4], 110%; in experiment [5] it was 106%; in experiment [6], 110%. The growth was 88.1% in experiment [7]; 91.1% in [8]; 110% in experiment [9]; 112% in [10]; 104% in experiment [11]; 57.6% in experiment [12]. Moreover, the growth was 125% in experiment [13]; 108% in [14]; 80.1% in experiment [15]; 115% in experiment [16]; 101% in experiment [17]; 102% in experiment [18]. The growth is 103% in experiment [19] and 113% in experiment [20].

Regarding `CN1/C(=C/C=C/c2n(Cc3ccc4ccccc4c3)c(Cl)c(Cl)[n+]2Cc2ccc3ccccc3c2)Oc2ccccc21`, the growth in experiment [1] was -80% (active); in [2] it was -75.4% (active); in [3], -10.6% (active); in [4] it was -85.7% (active); in [5] it was -74.5% (active); in experiment [6] it was -81% (active). The growth in experiment [7] was -81.6% (active); in experiment [8], -86.7% (active); in [9], -82.6% (active); in experiment [10] it was -80.1% (active); in [11], -86.6% (active); in [12], 89.4%. Also, the growth in [13] is -97.1% (active); in experiment [14], -94% (active); in experiment [15], -88.2% (active); in experiment [16], -69.4% (active); in experiment [17], -68.4% (active); in experiment [18], -94% (active). The growth is -77.9% (active) in experiment [19] and -77% (active) in experiment [20].

On to `Nc1ccc(Cl)c2c(=O)c3ccccc3[nH]c12`, for which the growth in experiment [1] is 71.3%; in experiment [2], 77%; in experiment [3], 99.8%; in experiment [4] it was 105%; in [5] it was 91.2%; in [6] it was 99.4%. Moreover, the growth in experiment [7] is 69.8%; in [8] it was 80%; in [9], 77.4%; in [10], 90.7%; in [11], 94.1%; in experiment [12], 83.5%. The growth in [13] was 109%; in experiment [14] it was 91.5%; in experiment [15], 80.4%; in experiment [16], 92.9%; in [17] it was 76.4%; in experiment [18], 83.5%. The growth was 74.7% in experiment [19] and 91.1% in experiment [20].

Take `NC(=N\N=C/c1ccc(Cl)cc1Cl)/C(N)=N\N=C/c1ccc(Cl)cc1Cl`: the growth in [1] was 87.1%; in [2], 62.8%; in experiment [3], 41%; in experiment [4], 83%; in experiment [5], 20.7%; in experiment [6], 43.8%. Moreover, the growth in experiment [7] was 79.8%; in experiment [8], 62.5%; in experiment [9], 3.29% (active); in [10], 71.6%; in experiment [11], 90.6%; in experiment [12], 80.6%. The growth in [13] was 88.3%; in experiment [14], 71.1%; in experiment [15] it was 83.6%; in [16] it was 89.7%; in [17], 60%; in [18] it was 43.5%. The values for the growth in experiment [19] and in experiment [20] were 118% and 105%, respectively.

Consider `O=C(c1ccccc1)[C@@H](c1ccccc1)[C@]1(O)C(=O)Nc2ccccc21`, for which the growth in [1] was 95%; in experiment [2], 83.1%; in experiment [3], 87.4%; in experiment [4] it was 77.3%; in experiment [5], 95%; in experiment [6] it was 74%. Besides, the growth in experiment [7] is 93.7%; in [8], 103%; in experiment [9], 97.7%; in experiment [10], 84.1%; in experiment [11], 103%; in [12] it was 102%. The growth in experiment [13] is 98.2%; in [14] it was 88.4%; in [15], 98.6%; in [16], 84.9%; in experiment [17], 95.8%; in experiment [18], 95.3%. Besides, the growth is 96.8% in [19] and 95.5% in [20].

Regarding `O=C(CN1C(=O)c2ccccc2S1(=O)=O)Nc1nc(-c2cc3ccccc3oc2=O)cs1`, the growth in experiment [1] is 110%; in [2] it was 94.4%; in experiment [3] it was 97.3%; in experiment [4] it was 105%; in experiment [5] it was 105%; in experiment [6] it was 96.4%. Besides, the growth in [7] was 92.2%; in experiment [8], 104%; in [9], 91.8%; in [10], 117%; in [11], 108%; in [12], 100%. For the same compound, the growth was 101% in [13]; 114% in experiment [14]; 105% in [15]; 95.7% in experiment [16]; 102% in experiment [17]; 95.8% in experiment [18]. Moreover, the values for the growth in experiment [19] and in experiment [20] were 99.8% and 106%, respectively.

In the case of `CC1=NN(c2cccc(Cl)c2)C(=O)/C1=C\C=C\c1ccccc1`, the growth in experiment [1] was 26.3%; in experiment [2], 3.87% (active); in [3], 112%; in experiment [4], 22.3%; in experiment [5], 101%; in experiment [6], 101%. The growth in experiment [7] was 34.4%; in [8], 94.5%; in experiment [9], 35.5%; in experiment [10] it was 4.77% (active); in experiment [11] it was 112%; in experiment [12] it was 76.9%. For the same compound, the growth in experiment [13] was 116%; in experiment [14] it was 13.7%; in experiment [15], -87.7% (active); in experiment [16], 75.5%; in experiment [17], 101%; in experiment [18], 21.6%. Further, the growth in [19] is 63.3%; in [20] it was 14.4%.

Turning to `C=CCNc1nc(O)c(/C=C2\C=Nc3ncccc32)s1`, the growth is 6.83% (active) in [1]; 10.7% in [2]; 10.2% in [3]; -10.8% (active) in [4]; 2.18% (active) in experiment [5]; -1.86% (active) in experiment [6]. Further, the growth in [7] was -5.27% (active); in experiment [8], 13.2%; in experiment [9] it was 4.4% (active); in experiment [10], -20.1% (active); in experiment [11], 12.7%; in experiment [12], 42.1%. Moreover, the growth in experiment [13] is 40.2%; in [14], 19.8%; in experiment [15] it was -41.3% (active); in experiment [16], -3.26% (active); in [17], 13%; in experiment [18], -66.2% (active). The values for the growth in experiment [19] and in experiment [20] were 9.55% (active) and 24.5%, respectively.
